Screens from PubChem BioAssay.
MsrA inh: bovine MsrA enzyme inhibitors, primary screen, biochemical, absorbance, HTS | Methionine sulfoxide reductase A (Bos taurus) | purified bovine MsrA, absorbance read-out | inhibition, % at 15.5 µM | 0.75% of 360,000 active;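 further: 0% = vehicle wells with enzyme and 100% = reference inhibitor wells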
m5-HT2A agonist: mouse Htr2a agonists via beta-arrestin recruitment, primary screen, cell-based, luminescence; 5-hydroxytryptamine receptor 2A (Mus musculus), P35363; CHO-K1 mHTR2A beta-arrestin complementation; percent of 30 µM serotonin response; activation, % at 7.6 µM; 0.66% of 360,000 active; AID 624169, 2012;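 active means activation above a run cutoff, the mean activation of all tested compounds plus 3 SD, cut at about 14% in these data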;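 further: 0% = plate median of compound wells and 100% = 30 µM serotonin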
NPR2 activator: human GC-B receptor activators, primary screen, HEK293 GC-B cells, cGMP TR-FRET, EC30 CNP. activation, % at 10 µM. 0.11% of 370,000 active. 0% at EC30 CNP, 100% saturating CNP;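 active means activation at 10 µM reaching about 35% in either raw or pattern-adjusted values, limit read from the data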
GC-A act: GC-A stimulated cGMP production enhancers – HEK293 GC-A cells, cGMP TR-FRET, EC30 ANP, primary screen; 0% at EC30 ANP, 100% saturating ANP; activation, % at 10 µM; 0.14% of 370,000 active; AID 1671463, 2021; in the data active means activation above about 40%
MsrA act: bovine MsrA enzyme activators, primary screen, biochemical, absorbance, HTS | AID 602163, 2012 | activation, % at 10.6 µM | Methionine sulfoxide reductase A (Bos taurus) | purified bovine MsrA, absorbance read-out | 0.3% of 360,000 active; in the data active means activation above about 7.5%;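 further: 0% = vehicle and 100% = reference activator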
MsrA conf: bovine MsrA inhibitors, retest, confirmation, biochemical, absorbance, HTS; shares compounds with MsrA inh; inhibition, % at 15.5 µM; 41% of 2,300 active; purified bovine MsrA, absorbance read-out;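 further: coupled to thioredoxin reductase with NADPH and selenocystamine and DMSO as substrate; 0% = vehicle only and 100% = full effect of reference inhibitor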
* hit, by the source's call; · = not tested or not shown. The list is not random: actives were taken first. Their share in the collection is about 1.8%. Unless noted, no stated cut-off is given here; in the data, active means inhibition above about 4.5%; inactive means the rest.

SMILES	MsrA inh	m5-HT2A agonist	NPR2 activator	GC-A act	MsrA act	MsrA conf
COc1ccc(/C=C/c2cc(-c3ccc(C)cc3)o[n+]2C)cc1	5.0*	-5	-1	9	-6	4
O=C(Nc1ccc2[nH]c(=S)sc2c1)c1ccccc1	5.1*	1	0	-2	0	2
COc1ccc(C)cc1NC(=O)C(Sc1nnc(Nc2cc(C)ccc2OC)s1)c1ccccc1 (stereo not given)	5.2*	-1	6	-1	-2	1
COc1ccc(/C=C/C(=O)NC(=S)Nc2ccc(S(=O)(=O)Nc3nccnc3OC)cc2)cc1	5.2*	3	-1	-2	-8	6.0*
COc1ccc(-n2c(SCC(N)=O)nc3sc4c(c3c2=O)CCN(C)C4)cc1	6.1*	3	-1	6	-3	2
Cc1nn(-c2ccccc2)c(N2CCCC2)c1/C=N/NC(=O)c1cc(-c2cccnc2)nc2ccccc12	4.7*	-3	1	-7	-11	1
Cc1cc(C)n2nc(C(F)(F)F)c(-c3ccccc3)c2n1	4.8*	-6	-5	-4	-1	0
Oc1ccc(/C=N/Nc2cc(N3CCOCC3)nc(N3CCOCC3)n2)cc1	5.8*	-5	-2	-5	-15	5.7*
CCOC(=O)Cn1nnc(-c2ccccc2)n1	1	-3	-2	-1	-1	·
COc1cc(NC(=O)c2ccccc2)c(C)cc1NC(=O)CSc1nnc(-c2ccco2)n1Cc1ccco1	·	·	3	-3	·	·
COc1ccc(Cn2ccc3ccc(-c4ccc5ccn(C(=O)C6CCC6)c5c4)cc32)cc1	·	·	0	-2	·	·
COc1cc(/C=N/N2C(=O)C3C4C=CC(CC4)C3C2=O)ccc1O (stereo not given)	3	-2	-1	-2	-6	·
Nc1c([N+](=O)[O-])c(=O)oc2ccccc12	5.9*	0	1	6	-5	2
CC(C)c1ccc2[nH]c3c(c2c1)CCC/C3=N\NC(=O)c1ccncc1	1	-11	2	-11	-4	·
O=C(CN1C(=O)S/C(=C\c2ccccc2)C1=O)NC1CCS(=O)(=O)C1 (stereo not given)	5.3*	-8	7	1	-2	4
Cc1snc(S(=O)(=O)/C(C#N)=N\Nc2ccccc2)c1C#N	3	-5	2	-1	-1	·
Cc1cc(NS(=O)(=O)c2ccc(NC(=S)NC(=O)c3ccc(C(C)(C)C)cc3)cc2)no1	-1	0	-4	-6	-2	·
COC(=O)C[C@H]1CC[C@H]2[C@H](COc3ccc(NC(=O)Cc4cccs4)cc3C(=O)N2C)O1	·	·	-9	1	·	·
CCOc1ccc(N(CC(=O)Nc2c(C)n(C)n(-c3ccccc3)c2=O)S(=O)(=O)c2ccc(C)c(C)c2)cc1	·	·	-4	4	·	·
COc1cc(/C=N/NC(=O)c2cc(-c3ccccc3)nc3ccccc23)ccc1O	5.0*	-14	-2	0	-3	4
COCCNC(=S)N(C)[C@H]1C[C@H]2c3[nH]c4c(-c5ccc6c(c5)OCO6)cccc4c3CCN2C[C@H]1[C@H](C)O	·	·	-2	-10	·	·
COC(=O)[C@@]12CCCCC3=C1N(CCC3)C(=O)[C@H]2CC(=O)N1CCCC1	·	·	-1	4	·	·
O=C1N=c2ccccc2=C1c1sc(=S)n(-c2ccc(O)cc2)c1O	0	3	4	-7	0	·
COc1cc(OC)c(OC)cc1/C=N/NC(=O)c1ccc(=O)n(C)c1	10*	-3	-8	-4	-9	9.2*
Cc1nc(C)c(C(=O)N/N=C/c2cn(C)c3ccccc23)s1	5.1*	-2	0	5	-2	3
SMILES	MsrA inh	m5-HT2A agonist	NPR2 activator	GC-A act	MsrA act	MsrA conf
COC(=O)[C@]12C[C@H](CC(=O)N3CCN(C(=O)c4ccco4)CC3)C(=O)N(CCC3=CCCCC3)C1=C[C@H](C1CCCC1)O[C@@H]2C	·	·	-2	-4	·	·
COc1ccc(/C=C(\NC(=O)c2ccccc2)C(=O)N/N=C/c2ccncc2)cc1	5.0*	3	1	-2	-5	6.0*
CN(C)c1ccc(/C=C(\NC(=O)c2ccccc2)C(=O)NCCN2CCOCC2)cc1	5.3*	-1	-5	-8	-4	4
CC(C)(C)C(=O)Nc1nnc(-c2ccncc2)o1	3	-1	-5	1	-4	·
O=C(CN1CCCCCC1)Nc1ccc([N+](=O)[O-])cc1Br	4.8*	1	-1	2	-6	7.2*
CCOC(=O)c1cc(C(C)=O)c(=O)n(C)c1N	5.9*	-4	3	3	-5	4.8*
COc1ccc(NC(=O)/C=C/c2ccc(OC)c(OC)c2)cn1	6.8*	4	-1	-6	-6	5
CCCCNC(=O)C[C@H]1C[C@@]2(C(=O)OC)C(=C[C@H](C(C)C)O[C@@H]2C2CC2)N(CCC2=CCCCC2)C1=O	·	·	2	-5	·	·
CN(C)c1ccc(/C=N/NC(=O)CCc2c[nH]c3ccccc23)cc1	5.5*	4	-3	1	-2	3
CCOC(=O)c1cc(-c2cc(OC)c(OC)c(OC)c2)nc2c1c(=O)[nH]c(=O)n2Cc1ccccc1	0	3	12	11	-3	·
CC(=NCc1cccc(Cl)c1)c1nc(-c2ccco2)oc1O	5.9*	1	0	1	-6	2
Cc1nc2c(C)cccn2c1/C(O)=C1\C(=O)C(=O)N(CCN(C)C)C1c1ccco1 (stereo not given)	4.7*	3	3	1	-9	0
O=[N+]([O-])c1ccc(Nc2ccccc2)c2nonc12	5.8*	-4	2	-1	4	4
S=c1nccc(-c2ccc3c(c2)CCO3)[nH]1	5.6*	-5	-4	4	-6	3
FC(F)c1nc2ccccc2[nH]1	-1	2	-1	-3	-7	·
O=C(O)c1ccc(N/N=C/c2ccc3nccnc3c2)cc1	4.8*	1	-9	-6	-8	3
CC1=C(C#N)C(=O)NC(=O)/C1=C\c1ccc(-c2ccc(C)cc2[N+](=O)[O-])o1	9.2*	0	-11	-12	-5	4
O=C(O)/C=C/c1ccc(-c2cccc(C(F)(F)F)c2)o1	6.0*	5	3	-4	-6	4
Cc1sc2nc(COC(=O)CNC(=O)c3ccc(F)cc3Cl)[nH]c(=O)c2c1C	·	·	2	2	·	·
Cc1ccc(-n2c(SCC(=O)c3ccccc3Cl)nnc2-c2cnccn2)cc1	·	·	0	-6	·	·
CCOC(=O)Cc1csc(NC(=O)/C=C/c2ccc(Br)o2)n1	5.5*	10	-4	2	-9	4
